Measurements taken from PubChem BioAssay (NCI).
Several values for one entry are separate records, joined by “and”; a condition that tells them apart may be missing. Identical values can stand only once. This is part of a sample that, as a whole, favours compounds with a hit. Of some 83,000 tested, about 20% had one in any assay.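 The endpoint reported here, percent growth, reads 100 for growth as untreated, 0 for no net growth and -100 for all cells dead.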 Activity calls are given as the source filed them. The calls were made as follows: active = growth percent below 10; inactive = the rest.

How the values were obtained:
Experiment in all cases: NCI-60 one-dose screen, 48 h (100 = growth as untreated, 0 = no growth, -100 = all killed)
Details in all cases: 10 µM unless noted
SR leukemia = test system: SR leukemia
RPMI-8226 leukemia = test system: RPMI-8226 leukemia
OVCAR-8 ovarian = test system: OVCAR-8 ovarian
OVCAR-5 ovarian = test system: OVCAR-5 ovarian
OVCAR-4 ovarian = test system: OVCAR-4 ovarian
SK-OV-3 ovarian = test system: SK-OV-3 ovarian
IGROV1 ovarian = test system: IGROV1 ovarian
OVCAR-3 ovarian = test system: OVCAR-3 ovarian
HS 578T breast = test system: HS 578T breast
NCI/ADR-RES ovarian = test system: NCI/ADR-RES ovarian
BT-549 breast = test system: BT-549 breast
MDA-MB-435 melanoma = test system: MDA-MB-435 melanoma
SW-620 colon = test system: SW-620 colon
MCF7 breast = test system: MCF7 breast
HCC-2998 colon = test system: HCC-2998 colon
KM12 colon = test system: KM12 colon
T-47D breast = test system: T-47D breast
HCT-116 colon = test system: HCT-116 colon

Measured: growth

S=c1ccc2ccccc2[nH]1
inactive: SR leukemia 109% and 97.3% | RPMI-8226 leukemia 109% and 104% | OVCAR-8 ovarian 102% and 98.6% | OVCAR-5 ovarian 102% and 105% | OVCAR-4 ovarian 104% and 108% | SK-OV-3 ovarian 97.9% and 101% | IGROV1 ovarian 104% and 106% | OVCAR-3 ovarian 114% and 107% | HS 578T breast 97.7% and 103% | NCI/ADR-RES ovarian 107% and 110% | BT-549 breast 100% and 104% | MDA-MB-435 melanoma 110% and 104% | SW-620 colon 106% and 104% | MCF7 breast 99.5% and 103% | HCC-2998 colon 111% and 107% | KM12 colon 106% and 103%

CCN(CC)CCO/N=C1\CC(c2ccc(OC)c(OC)c2)Oc2ccccc21 (stereo unspecified)
inactive: SR leukemia 98.5% | RPMI-8226 leukemia 87.8% | OVCAR-8 ovarian 102% | OVCAR-5 ovarian 95.4% | OVCAR-4 ovarian 96.5% | SK-OV-3 ovarian 96.5% | OVCAR-3 ovarian 111% | HS 578T breast 90.3% | NCI/ADR-RES ovarian 89.6% | T-47D breast 89.4% | BT-549 breast 94% | MDA-MB-435 melanoma 100% | SW-620 colon 90.3% | MCF7 breast 89.4% | HCC-2998 colon 109% | KM12 colon 103%

O=C(OCc1ccccc1)c1ccccc1
inactive: SR leukemia 104% and 86.5% | RPMI-8226 leukemia 99.5% | OVCAR-8 ovarian 101% and 95.7% | OVCAR-5 ovarian 102% and 91.7% | OVCAR-4 ovarian 108% | SK-OV-3 ovarian 99.1% and 93.6% | OVCAR-3 ovarian 116% | HS 578T breast 105% | NCI/ADR-RES ovarian 107% and 99.7% | T-47D breast 96% and 87.9% | BT-549 breast 109% and 102% | MDA-MB-435 melanoma 105% and 112% | SW-620 colon 110% and 105% | MCF7 breast 107% and 94.3% | HCT-116 colon 108% and 93.7% | HCC-2998 colon 102% and 93.9% | KM12 colon 104% and 102%

CC(=O)c1cccc(OC(=O)c2ccccc2)c1
inactive: SR leukemia 65.6% | RPMI-8226 leukemia 100% | OVCAR-8 ovarian 99% | OVCAR-5 ovarian 104% | OVCAR-4 ovarian 92.7% | SK-OV-3 ovarian 97.6% | OVCAR-3 ovarian 124% | HS 578T breast 105% | NCI/ADR-RES ovarian 96% | T-47D breast 102% | MDA-MB-435 melanoma 117% | SW-620 colon 106% | MCF7 breast 85.2% | HCT-116 colon 90.1% | HCC-2998 colon 101% | KM12 colon 110%

CCOC(=O)NC(N)=O
inactive: SR leukemia 90.3% and 108% | RPMI-8226 leukemia 101% and 99.4% | OVCAR-8 ovarian 102% and 97% | OVCAR-5 ovarian 101% | OVCAR-4 ovarian 116% and 106% | IGROV1 ovarian 98% and 110% | OVCAR-3 ovarian 113% and 125% | HS 578T breast 102% and 107% | NCI/ADR-RES ovarian 105% and 107% | T-47D breast 104% and 107% | BT-549 breast 96% and 110% | MDA-MB-435 melanoma 101% and 99% | SW-620 colon 107% and 111% | MCF7 breast 103% and 107% | HCT-116 colon 99.3% and 99.5% | HCC-2998 colon 103% | KM12 colon 112%

ON=C(C1CCCCC1)C1CCCCC1
inactive: SR leukemia 97.2% | RPMI-8226 leukemia 105% | OVCAR-8 ovarian 107% | OVCAR-5 ovarian 89.5% | OVCAR-4 ovarian 107% | IGROV1 ovarian 102% | OVCAR-3 ovarian 105% | HS 578T breast 101% | NCI/ADR-RES ovarian 103% | T-47D breast 87.3% | BT-549 breast 108% | MDA-MB-435 melanoma 103% | SW-620 colon 102% | MCF7 breast 93.3% | HCT-116 colon 100% | HCC-2998 colon 109% | KM12 colon 95.5%

CCC(=O)Oc1ccc(OCc2ccccc2)cc1
inactive: SR leukemia 80.9% and 97.4% | RPMI-8226 leukemia 89.6% and 90.6% | OVCAR-8 ovarian 87.7% and 69.1% | OVCAR-5 ovarian 113% and 119% | SK-OV-3 ovarian 105% and 101% | IGROV1 ovarian 92.8% and 82% | OVCAR-3 ovarian 95% and 104% | HS 578T breast 98.3% and 97.3% | NCI/ADR-RES ovarian 66.6% and 65% | T-47D breast 113% and 89.5% | MDA-MB-435 melanoma 96.9% and 82.1% | MCF7 breast 91.4% and 88.5% | HCT-116 colon 99.7% and 102% | HCC-2998 colon 84.4% and 87.7% | KM12 colon 86.5% and 89.6%

O=C(c1ccncc1)c1c(Cc2ccccc2)ccc2ccccc12
inactive: SR leukemia 107% | RPMI-8226 leukemia 85.1% | OVCAR-8 ovarian 82.5% | OVCAR-5 ovarian 87.5% | OVCAR-4 ovarian 82.7% | IGROV1 ovarian 18% | OVCAR-3 ovarian 98% | HS 578T breast 95.3% | NCI/ADR-RES ovarian 88.2% | T-47D breast 113% | MDA-MB-435 melanoma 83.2% | SW-620 colon 90.4% | MCF7 breast 101% | HCC-2998 colon 37.3% | KM12 colon 102%
active: BT-549 breast -7.98%

CCOc1ccc(/C=C\C(=O)O)cc1
inactive: SR leukemia 81.6% | RPMI-8226 leukemia 113% | OVCAR-8 ovarian 98.7% | OVCAR-5 ovarian 117% | OVCAR-4 ovarian 108% | SK-OV-3 ovarian 139% | OVCAR-3 ovarian 117% | HS 578T breast 112% | NCI/ADR-RES ovarian 110% | T-47D breast 122% | MDA-MB-435 melanoma 107% | MCF7 breast 95.2% | HCC-2998 colon 109% | KM12 colon 106%

Nc1c(Cl)cc2c(c1Br)C(=O)c1ccccc1C2=O
inactive: SR leukemia 78.4% | RPMI-8226 leukemia 98.3% | OVCAR-8 ovarian 89.3% | OVCAR-5 ovarian 98.5% | OVCAR-4 ovarian 106% | IGROV1 ovarian 71.6% | OVCAR-3 ovarian 117% | HS 578T breast 98% | NCI/ADR-RES ovarian 92.4% | T-47D breast 76% | MDA-MB-435 melanoma 105% | SW-620 colon 99.6% | MCF7 breast 99.8% | HCT-116 colon 96.7% | HCC-2998 colon 101% | KM12 colon 106%

O=S(=O)(O)c1ccc2cc(O)ccc2c1
inactive: SR leukemia 101% | RPMI-8226 leukemia 106% | OVCAR-8 ovarian 102% | OVCAR-5 ovarian 107% | OVCAR-4 ovarian 112% | IGROV1 ovarian 109% | OVCAR-3 ovarian 112% | HS 578T breast 104% | NCI/ADR-RES ovarian 105% | T-47D breast 102% | BT-549 breast 105% | MDA-MB-435 melanoma 107% | SW-620 colon 99.9% | MCF7 breast 99.8% | HCT-116 colon 108% | HCC-2998 colon 109% | KM12 colon 110%

COc1ccc2oc3c(ccc[n+]3C)c(=O)c2c1
inactive: SR leukemia 119% | RPMI-8226 leukemia 104% | OVCAR-8 ovarian 96.5% | OVCAR-5 ovarian 98.9% | OVCAR-4 ovarian 108% | SK-OV-3 ovarian 99.7% | OVCAR-3 ovarian 109% | HS 578T breast 99.8% | NCI/ADR-RES ovarian 108% | BT-549 breast 103% | MDA-MB-435 melanoma 105% | SW-620 colon 105% | MCF7 breast 100% | HCT-116 colon 101% | HCC-2998 colon 117% | KM12 colon 108%

CC(=O)Nc1cscc1NC(C)=O
inactive: SR leukemia 90.1% | RPMI-8226 leukemia 95.8% | OVCAR-8 ovarian 107% | OVCAR-5 ovarian 91.9% | OVCAR-4 ovarian 100% | IGROV1 ovarian 99.2% | OVCAR-3 ovarian 102% | HS 578T breast 103% | NCI/ADR-RES ovarian 98.9% | T-47D breast 94.4% | BT-549 breast 90.3% | MDA-MB-435 melanoma 89.1% | SW-620 colon 97.6% | MCF7 breast 94.5% | HCT-116 colon 103% | HCC-2998 colon 94.1% | KM12 colon 106%

N#Cc1ccc(/C=C/C(=O)c2ccccc2)cc1
inactive: OVCAR-8 ovarian 98.9% and 98.8% | OVCAR-5 ovarian 108% and 91.1% | OVCAR-4 ovarian 95.2% and 103% | OVCAR-3 ovarian 55.4% and 75.5% | HS 578T breast 128% and 102% | NCI/ADR-RES ovarian 111% and 95.8% | T-47D breast 88.3% and 82.5% | BT-549 breast 98% and 96.5% | MDA-MB-435 melanoma 84.4% and 95.2%
110% (inactive) and 7.47% (active): HCC-2998 colon
3.73% (active) and 34.9% (inactive): MCF7 breast
-47.9% (active) and 15.7% (inactive): KM12 colon
active: SR leukemia -63.9% | RPMI-8226 leukemia -35.6% and -54.9% | HCT-116 colon -97.4% and -60.8%
19.1% (inactive) and 1.04% (active): SW-620 colon
